{"source": "PubChem BioAssay", "note": "A number with no mark means an inactive call. Activity calls are given as the source filed them.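 The calls were made as follows, unless noted: active = inhibition above 54%, about 3 SD of non-fluorescent compounds; inactive = the rest.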"}
{"target": "Beta-2 adrenergic receptor (Homo sapiens) (UniProt P07550)", "sequence (P07550 whole entry, looked up)": "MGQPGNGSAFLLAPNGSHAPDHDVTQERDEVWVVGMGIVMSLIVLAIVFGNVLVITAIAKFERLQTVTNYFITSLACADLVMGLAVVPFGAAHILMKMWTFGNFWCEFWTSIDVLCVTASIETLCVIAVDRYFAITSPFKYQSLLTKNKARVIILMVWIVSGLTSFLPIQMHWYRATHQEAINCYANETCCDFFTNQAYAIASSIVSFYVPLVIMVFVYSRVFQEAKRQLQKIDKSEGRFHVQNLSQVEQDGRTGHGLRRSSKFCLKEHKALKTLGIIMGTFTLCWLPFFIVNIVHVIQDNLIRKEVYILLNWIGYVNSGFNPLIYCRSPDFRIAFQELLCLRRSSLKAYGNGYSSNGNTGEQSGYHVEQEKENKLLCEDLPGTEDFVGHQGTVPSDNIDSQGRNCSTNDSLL", "test": "agonist-induced loss of surface beta2AR – cell-based, FAP fluorogen, flow cytometry, validation set, pilot screen (AID 504459;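 active = percent response above 42, roughly 3 SD of non-fluorescent test compounds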;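 also: agonist-driven loss of surface beta2AR via internalization measured by FAP dye flow cytometry; reference of the scale not given here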)", "conditions": "Am2.2-beta2AR cells, at 10 µM, hits give high values"}
{"compound": "N/C(=N/OS(=O)(=O)c1ccc([N+](=O)[O-])cc1)c1ccncc1", "response": "-5.72%"}
{"compound": "CCSc1nc(O)c(C2OC(=O)c3c2ccc(OC)c3OC)c(=O)n1CC", "note": "(stereo not given)", "response": "15.5%"}
{"compound": "COc1cc2ccc(=O)oc2c(O)c1OCC=C(C)C", "response": "-9.13%"}
{"compound": "CC(=O)N1CC23C=CC(CC2CC12CCCCCC2)O3", "note": "(stereo not given)", "response": "-21.9%"}
{"compound": "CC(=O)c1cn(C)c(=O)[nH]c1=O", "response": "72.3% (active)"}
{"compound": "CC(=O)Oc1ccc(C2OC(=O)c3ccccc3N2C(C)=O)cc1", "note": "(stereo not given)", "response": "15.3%"}
{"compound": "O=C1c2ccccc2C(=O)C1c1ccccc1", "response": "-32.5%"}
{"compound": "O=c1[nH]cnc2c1ncn2[C@@H]1O[C@H](CO)[C@@H](O)[C@H]1O", "response": "-18%"}
{"compound": "Nc1ccc2[nH]ncc2c1", "response": "20.4%"}
{"compound": "CCN(CC)CCN1C(=O)C(=O)/C(=C(/O)c2c(C)[nH]c(C(=O)OC)c2C)C1c1cccnc1", "note": "(stereo not given)", "response": "13.3%"}
{"compound": "Cc1ccc2c(c1)c1c(n2C)C(=O)CCC1", "response": "6.59%"}
{"compound": "COc1ccc(N2C(=O)C3CCCN3C2=O)cc1", "note": "(stereo not given)", "response": "7.47%"}
{"compound": "COc1cccc(OC2OC3COC(C)(C)OC3C(O)C2NC(C)=O)c1", "note": "(stereo not given)", "response": "2.82%"}
{"compound": "CC[N+](C)(C)Cc1ccccc1Br", "response": "-19.8%"}
{"compound": "C[C@H](NC(=O)Nc1ccccc1F)C(=O)O", "response": "-5.56%"}
{"compound": "COc1cc(NC(=O)N[C@@H](Cc2ccccc2)C(=O)O)cc(OC)c1", "response": "-10.8%"}
{"compound": "CN(C)CCOc1ccccc1Cc1ccccc1", "response": "-20.2%"}
{"compound": "CCc1cn([C@H]2C[C@H](O)[C@@H](CO)O2)c(=O)[nH]c1=O", "response": "7.43%"}
{"compound": "COc1ccc(CCn2c(C)cc3c(c2=O)C(c2ccncc2)C(C#N)=C(N)O3)cc1OC", "note": "(stereo not given)", "response": "10.6%"}
{"compound": "CC(C)(C)C(=O)NC(=S)Nc1sc2c(c1C(N)=O)CCC2", "response": "7.03%"}
{"compound": "Cc1cc(C(=O)NC(CC(C)C)C(=O)O)cc(C)c1[N+](=O)[O-]", "note": "(stereo not given)", "response": "1%"}
{"compound": "CCS(=O)(=O)Nc1cc(OC)c(OC)cc1Cc1nccc2cc(OC)c(OC)cc12", "response": "-40%"}
{"compound": "CCn1c(O)c(/C=C2\\C=Nc3ccccc32)sc1=O", "response": "-3.25%"}
{"compound": "O=C(C1CCCCC1)N1CC(=O)N2CCc3ccccc3C2C1", "note": "(stereo not given)", "response": "-15.4%"}
{"compound": "CCn1cc(C(=O)O)c(=O)c2cc(F)c(N3CCNCC3)cc21", "response": "29.6%"}
{"compound": "COc1cccc(N2CC34C=CC(O3)C(C(=O)O)C4C2=O)c1", "note": "(stereo not given)", "response": "-21.5%"}
{"compound": "CC(=O)NCCCC(=O)NC(CCC(=O)OCc1ccccc1)C(=O)OCc1ccccc1", "note": "(stereo not given)", "response": "6.65%"}
{"compound": "Cn1cc(CN(CCO)Cc2cccs2)c(-c2cccc(Cl)c2)n1", "response": "32.8%"}
{"compound": "COc1ccc(C(=O)NC(=O)NC2(C(Cl)(Cl)Cl)OCCO2)cc1", "response": "-20.1%"}
{"compound": "CC(=O)c1c(C)[nH]c(C(=O)OCc2ccccc2)c1C", "response": "-5.41%"}
{"compound": "C=CCN1C(=O)c2oc3ccccc3c(=O)c2C1c1ccc(O)c(OC)c1", "note": "(stereo not given)", "response": "105% (active)"}
{"compound": "CC(=O)CCc1oc2ccccc2c1-c1ccccc1", "response": "-37.7%"}
{"compound": "COc1cc(OC)c(C(=O)CCCN2CCCC2)c(OC)c1", "response": "-11.1%"}
{"compound": "CC(=O)OCC(=O)[C@@]1(OC(C)=O)[C@@H](C)C[C@H]2[C@@H]3C[C@H](F)C4=CC(=O)C=C[C@]4(C)[C@@]3(F)[C@@H](O)C[C@@]21C", "response": "5.99%"}
{"compound": "Cc1nnc(SCC(=O)N2CCCC(C(=O)c3ccc(Cl)cc3)C2)o1", "note": "(stereo not given)", "response": "-7.42%"}
{"compound": "Fc1cc(F)cc(NC(=S)NCCCN2CCOCC2)c1", "response": "-24.3%"}
{"compound": "COc1ccccc1C1(CC(=O)N2CCCCC2)CCOC(C(C)C)C1", "note": "(stereo not given)", "response": "8.83%"}
{"compound": "CCCCC[C@H](O)/C=C/[C@@H]1[C@@H](C/C=C\\CCCC(=O)O)[C@H]2CO[C@@H]1C2", "response": "-18.1%"}
{"compound": "CCC(=O)c1ccc(O)cc1", "response": "-7.88%"}
{"compound": "Cn1c2[n+](c3ccc(Cl)cc3c1=O)Cc1ccccc1-2", "response": "-8.51%"}
{"target": "AP-2 complex subunit beta (Homo sapiens) (UniProt P63010)", "sequence (P63010 whole entry, looked up, one chain of several)": "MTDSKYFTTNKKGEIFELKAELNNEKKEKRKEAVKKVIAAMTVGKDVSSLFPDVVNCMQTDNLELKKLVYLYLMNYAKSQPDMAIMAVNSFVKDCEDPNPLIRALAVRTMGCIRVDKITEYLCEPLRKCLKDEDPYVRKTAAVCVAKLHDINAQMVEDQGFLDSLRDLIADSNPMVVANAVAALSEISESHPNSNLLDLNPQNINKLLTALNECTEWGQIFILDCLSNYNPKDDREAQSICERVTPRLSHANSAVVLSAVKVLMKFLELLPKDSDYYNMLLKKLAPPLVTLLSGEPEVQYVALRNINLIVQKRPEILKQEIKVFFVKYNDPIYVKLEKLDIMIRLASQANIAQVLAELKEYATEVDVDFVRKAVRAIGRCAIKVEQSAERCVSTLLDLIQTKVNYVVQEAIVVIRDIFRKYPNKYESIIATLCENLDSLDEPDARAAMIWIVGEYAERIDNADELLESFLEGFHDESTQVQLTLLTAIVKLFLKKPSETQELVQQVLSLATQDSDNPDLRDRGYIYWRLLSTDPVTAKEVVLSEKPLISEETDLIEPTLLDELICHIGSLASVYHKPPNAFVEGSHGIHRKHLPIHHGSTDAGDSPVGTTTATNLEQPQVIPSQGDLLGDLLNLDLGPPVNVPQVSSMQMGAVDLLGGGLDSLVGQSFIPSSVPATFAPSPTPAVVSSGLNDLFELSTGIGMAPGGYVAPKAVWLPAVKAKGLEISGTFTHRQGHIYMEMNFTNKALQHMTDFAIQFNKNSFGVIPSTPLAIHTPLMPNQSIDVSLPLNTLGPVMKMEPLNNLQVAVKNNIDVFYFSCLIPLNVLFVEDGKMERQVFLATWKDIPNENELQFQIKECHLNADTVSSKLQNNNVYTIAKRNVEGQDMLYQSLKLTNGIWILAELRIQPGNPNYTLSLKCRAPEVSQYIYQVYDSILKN", "test": "beta-arrestin/AP2 interaction blockers – biochemical, validation set, GST-AP2 beads, flow cytometry, pilot screen (AID 504541);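 also: AP2 carries R879A mutation and is captured from E. coli lysate; bead-bound FITC arrestin peptide fluorescence measuring arrestin peptide binding to AP2; 0% = DMSO wells and 100% = excess unlabeled arrestin peptide control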", "conditions": "FITC arrestin peptide, at 10 µM, hits give high values, AP2 beta2 appendage fragment, R879A mutant", "units": {"inhibition": "%"}}
{"compound": "N/C(=N/OS(=O)(=O)c1ccc([N+](=O)[O-])cc1)c1ccncc1", "inhibition": -1.57}
{"compound": "CCSc1nc(O)c(C2OC(=O)c3c2ccc(OC)c3OC)c(=O)n1CC", "note": "(stereo not given)", "inhibition": -2.62}
{"compound": "COc1cc2ccc(=O)oc2c(O)c1OCC=C(C)C", "inhibition": -0.67}
{"compound": "CC(=O)N1CC23C=CC(CC2CC12CCCCCC2)O3", "note": "(stereo not given)", "inhibition": -0.87}
{"compound": "CC(=O)c1cn(C)c(=O)[nH]c1=O", "inhibition": -5.48}
{"compound": "CC(=O)Oc1ccc(C2OC(=O)c3ccccc3N2C(C)=O)cc1", "note": "(stereo not given)", "inhibition": 0.53}
{"compound": "O=C1c2ccccc2C(=O)C1c1ccccc1", "inhibition": -6.92}
{"compound": "O=c1[nH]cnc2c1ncn2[C@@H]1O[C@H](CO)[C@@H](O)[C@H]1O", "inhibition": -10.3}
{"compound": "Nc1ccc2[nH]ncc2c1", "inhibition": 11.5}
{"compound": "CCN(CC)CCN1C(=O)C(=O)/C(=C(/O)c2c(C)[nH]c(C(=O)OC)c2C)C1c1cccnc1", "note": "(stereo not given)", "inhibition": 0.35}
{"compound": "Cc1ccc2c(c1)c1c(n2C)C(=O)CCC1", "inhibition": -3.89}
{"compound": "COc1ccc(N2C(=O)C3CCCN3C2=O)cc1", "note": "(stereo not given)", "inhibition": 9.15}
{"compound": "COc1cccc(OC2OC3COC(C)(C)OC3C(O)C2NC(C)=O)c1", "note": "(stereo not given)", "inhibition": 2.96}
{"compound": "CC[N+](C)(C)Cc1ccccc1Br", "inhibition": -11.2}
{"compound": "C[C@H](NC(=O)Nc1ccccc1F)C(=O)O", "inhibition": -4.89}
{"compound": "COc1cc(NC(=O)N[C@@H](Cc2ccccc2)C(=O)O)cc(OC)c1", "inhibition": -3.53}
{"compound": "CN(C)CCOc1ccccc1Cc1ccccc1", "inhibition": -8.22}
{"compound": "CCc1cn([C@H]2C[C@H](O)[C@@H](CO)O2)c(=O)[nH]c1=O", "inhibition": 3.19}
{"compound": "COc1ccc(CCn2c(C)cc3c(c2=O)C(c2ccncc2)C(C#N)=C(N)O3)cc1OC", "note": "(stereo not given)", "inhibition": -6.51}
{"compound": "CC(C)(C)C(=O)NC(=S)Nc1sc2c(c1C(N)=O)CCC2", "inhibition": 2.56}
{"compound": "Cc1cc(C(=O)NC(CC(C)C)C(=O)O)cc(C)c1[N+](=O)[O-]", "note": "(stereo not given)", "inhibition": 1.45}
{"compound": "CCS(=O)(=O)Nc1cc(OC)c(OC)cc1Cc1nccc2cc(OC)c(OC)cc12", "inhibition": -7.26}
{"compound": "CCn1c(O)c(/C=C2\\C=Nc3ccccc32)sc1=O", "inhibition": -17.2}
{"compound": "O=C(C1CCCCC1)N1CC(=O)N2CCc3ccccc3C2C1", "note": "(stereo not given)", "inhibition": -1.09}
{"compound": "CCn1cc(C(=O)O)c(=O)c2cc(F)c(N3CCNCC3)cc21", "inhibition": 5.87}
{"compound": "COc1cccc(N2CC34C=CC(O3)C(C(=O)O)C4C2=O)c1", "note": "(stereo not given)", "inhibition": 28.1}
{"compound": "CC(=O)NCCCC(=O)NC(CCC(=O)OCc1ccccc1)C(=O)OCc1ccccc1", "note": "(stereo not given)", "inhibition": -8.67}
{"compound": "Cn1cc(CN(CCO)Cc2cccs2)c(-c2cccc(Cl)c2)n1", "inhibition": -0.41}
{"compound": "COc1ccc(C(=O)NC(=O)NC2(C(Cl)(Cl)Cl)OCCO2)cc1", "inhibition": 13.5}
{"compound": "CC(=O)c1c(C)[nH]c(C(=O)OCc2ccccc2)c1C", "inhibition": 9.32}
{"compound": "C=CCN1C(=O)c2oc3ccccc3c(=O)c2C1c1ccc(O)c(OC)c1", "note": "(stereo not given)", "inhibition": -0.24}
{"compound": "CC(=O)CCc1oc2ccccc2c1-c1ccccc1", "inhibition": -8}
{"compound": "COc1cc(OC)c(C(=O)CCCN2CCCC2)c(OC)c1", "inhibition": 1.36}
{"compound": "CC(=O)OCC(=O)[C@@]1(OC(C)=O)[C@@H](C)C[C@H]2[C@@H]3C[C@H](F)C4=CC(=O)C=C[C@]4(C)[C@@]3(F)[C@@H](O)C[C@@]21C", "inhibition": 1.66}
{"compound": "Cc1nnc(SCC(=O)N2CCCC(C(=O)c3ccc(Cl)cc3)C2)o1", "note": "(stereo not given)", "inhibition": -3.16}
{"compound": "Fc1cc(F)cc(NC(=S)NCCCN2CCOCC2)c1", "inhibition": -3.24}
{"compound": "COc1ccccc1C1(CC(=O)N2CCCCC2)CCOC(C(C)C)C1", "note": "(stereo not given)", "inhibition": -7.8}
{"compound": "CCCCC[C@H](O)/C=C/[C@@H]1[C@@H](C/C=C\\CCCC(=O)O)[C@H]2CO[C@@H]1C2", "inhibition": 1.57}
{"compound": "CCC(=O)c1ccc(O)cc1", "inhibition": -11.7}
{"compound": "Cn1c2[n+](c3ccc(Cl)cc3c1=O)Cc1ccccc1-2", "inhibition": 1.06}
